# Screens as filed in PubChem BioAssay.
# Sampled rows, rich in hits. Any-hit rate of the full collection: about 3.5%.
# FBW7 act: activators of human E3 ligase FBW7. Q969H0. AlphaScreen FBW7–phospho-cyclin E peptide binding, activator screen. normalized activity (activation), % at 26.1 µM. 650,000 tested, 0.13% active; in the data active = normalized activity above about 1.9%;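 also: purified mutant Fbw7 with reduced substrate affinity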
# GPR151 ag: human GPR151 activation; Q8TDV0; PathHunter beta-arrestin GPR151 cells, luminescence; activation, % at 11.2 µM; 650,000 tested, 1% active; AID 1508602; in the data active = activation above about 4.9%;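 also: 0% = median of compound wells and 100% = cells with positive control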
# MITF inh: human MITF inhibition, primary screen | AlphaScreen MITF homodimerization, bead proximity signal | inhibition, % at 2.6 µM | 650,000 tested, 0.91% active; in the data active = inhibition above about 50%;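 also: 0% = vehicle wells with protein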
# Target sequence (O75030 whole entry, looked up): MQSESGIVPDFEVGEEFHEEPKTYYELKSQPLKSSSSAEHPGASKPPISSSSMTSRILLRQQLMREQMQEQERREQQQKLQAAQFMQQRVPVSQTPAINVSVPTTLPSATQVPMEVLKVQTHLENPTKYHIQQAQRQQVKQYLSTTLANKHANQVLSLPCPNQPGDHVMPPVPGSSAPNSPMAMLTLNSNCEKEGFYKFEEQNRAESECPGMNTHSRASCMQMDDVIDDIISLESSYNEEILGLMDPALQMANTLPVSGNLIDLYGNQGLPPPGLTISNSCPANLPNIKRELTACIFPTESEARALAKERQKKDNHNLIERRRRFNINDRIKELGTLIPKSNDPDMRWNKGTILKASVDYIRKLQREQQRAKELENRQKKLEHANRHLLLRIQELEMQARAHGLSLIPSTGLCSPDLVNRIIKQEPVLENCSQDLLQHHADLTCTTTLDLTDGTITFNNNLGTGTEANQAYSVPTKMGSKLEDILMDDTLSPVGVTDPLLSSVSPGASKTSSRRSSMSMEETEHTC
# TEAD-YAP block: TEAD-YAP interaction inhibition; AID 1259422; 640,000 tested, 1.4% active; inhibition, % at 9.12 µM; HEK-TIYL cells, TEAD-Gal4/YAP UAS-luciferase luminescence; in the data active = inhibition above about 32%;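 also: 0% = median of test compound wells and 100% = reference inhibitor wells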
# The depositor's hits bear a star; ! = not active in a repeat.
SMILES,FBW7 act,GPR151 ag,MITF inh,TEAD-YAP block
C[n+]1ccccc1/C=C\c1ccccc1O,0,0,3,3
COc1ccc(C(/C=C2\N(C)c3ccccc3C2(C)C)C[N+](=O)[O-])cc1 (stereo unspecified),0,1,11,16
CCN(CC)c1ccc(C(=O)Nc2ccc3nc(N4CCN(c5ncccn5)CC4)cc(C)c3c2)cc1,0,1,-4,-3
NC(=O)c1c(Cl)nsc1Cl,0,-2,8,65*
CC(C)(C)NC(=O)Cn1nc2c3ccccc3nc(C3CC3)n2c1=O,0,-1,-1,44*
COc1cccc(/C=N/NC(=O)c2ccc(-c3ccccc3)cc2)c1O,0,-1,2,83*
Oc1ccc(CCNc2nc(Nc3ccncn3)nc3c2ncn3-c2ccccc2)cc1,0,-2,12,43*
O=C1Cn2c3c(c4cccc(c42)N1)CCCC3,0,0,4,-1
COc1ccc(S(=O)(=O)N2CCN(CC(=O)c3ccc(O)c(O)c3)CC2)cc1,0,-2,81*,-2
COc1ccc(N2C(=O)NC(=O)/C(=C\c3cc(OC)c(O)c(OC)c3)C2=O)cc1,2.1*,0,3,7
COc1cc([N+](=O)[O-])ccc1N/C(N)=N/c1nc(C)cc(C)n1,0,0,-20,57*!
COc1ccc(C(Nc2ccccn2)c2ccc3cccnc3c2O)cc1 (stereo unspecified),-1,1,36,86*
O=C1c2ccccc2C(=O)N1c1ccccc1,0,-2,21,9
CCn1c(-c2ccc(Cl)cc2)csc1=Nc1cc(OC)c(Cl)cc1OC,0,2,6,35*
COc1ccc(OC)c(Nc2cc(C)nc3nc(C)nn23)c1,0,0,2,34*
Cn1ncc(Cl)c1C(=O)NC(=S)Nc1cc([N+](=O)[O-])cc(Cl)c1O,0,-2,-1,-1
CCn1c(=N)n(CC(=O)c2ccc(Br)cc2)c2ccccc21,3.4*,-1,-6,-28
COc1ccc(-c2nsc3c(N4CCC(C(N)=O)CC4)ncnc23)cc1,0,-1,2,39*
Cn1c(=O)c2c(SCC(=O)O)nc(-c3ccco3)nc2n(C)c1=O,0,0,-14,-13
Oc1ccc(C2NN=C(Cc3ccccc3)S2)c(O)c1 (stereo unspecified),0,0,102*,8
CCOc1ccccc1NS(=O)(=O)c1ccc(OC)c(C)c1,1,-1,17,4
CC(=O)NC1=NC(=O)/C(=C\c2ccc(I)o2)S1,0,1,75*,-3
Cc1cc(C)c(N(C(=O)CCl)C(=O)C2CCCN2C(=O)CCl)c(C)c1 (stereo unspecified),0,1,4,32*
COc1ccccc1N1CCN(C(=O)c2sc3ncnc(N4CCN(c5ccccn5)CC4)c3c2C)CC1,0,-1,-5,35*
COc1ccc(NC(=O)N2CCC(CN3CCOCC3)CC2)c(OC)c1,0,4,9,-2
SMILES,FBW7 act,GPR151 ag,MITF inh,TEAD-YAP block
COc1ccccc1N1CCN(c2ncc(C(=O)NCc3cccnc3)c3ccccc23)CC1,0,0,-11,37*
COc1cc(OC)c(-c2c3cc(O)c(=O)cc-3oc3cc(O)c(O)cc23)cc1OC,0,-1,110*,8
CSc1ccc(C2N=C(c3ccccc3)NO2)cc1 (stereo unspecified),0,0,1,-60
OC1(C#CCN2CCCCCC2)CCCCC1,0,-1,-13,-1
Cc1ccccc1NC(=O)Cn1nnc(C(=O)NCc2cccs2)c1N,0,-1,-12,46*
CCOC(=O)CN1CCN(c2ccc(-c3cccc(C=O)c3)cn2)CC1,1,-1,15,11
O=[N+]([O-])c1cc(/C=N/Nc2ccccn2)c(O)c([N+](=O)[O-])c1,0,0,14,-3
CC(C)CCOc1ccc(C(=O)NCCCCCC(=O)O)cc1,0,-1,2,38*
COc1ccc(N2CCN(C(=O)CN(C)c3nnc(N4CCCC4=O)s3)CC2)cc1,1,-1,8,5
N#Cc1ccc(Oc2ccc(I)cc2)c([N+](=O)[O-])c1,0,4,-4,1
COCC(=O)Oc1c(C)cc(Br)cc1C,0,1,21,-6
O=C(O)CC(NC(=O)C12CC3CC(CC(C3)C1)C2)c1ccc(Cl)cc1 (stereo unspecified),0,2,1,12
COc1cccc(CC(=O)N2CCC3(CC2)OCc2ccccc2O3)c1OC,0,0,8,5
